The supplement of paper PMC7411054
Where a name gives a salt, the structure may show the parent alone.

Columns and labels:
Assay in all cases: phenotypically active (imaging signature differs from DMSO and reproducible) at any of 0.3-9 uM (binary (1 = active, 0 = inactive)); higher = active
Conditions in all cases: treatment time: 24 h
[1] = tested on: A549-ACTB-RAB5A
Method in brief: (§1)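 Fifteen gene-edited A549, HepG2 and WPMY1 reporter lines (BFP segmentation plus GFP and RFP/FusionRed markers) were treated at 0.3, 1, 3 or 9 µM for 24 h, four wells each, then imaged live. Live-cell features per well were normalised to DMSO control wells. Deviation required ≥3 of 4 wells beyond the 95th percentile of DMSO Euclidean distances, and reproducibility required median replicate Pearson correlation above the 95th percentile of non-replicates. Phenotypic activity needed both criteria.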

[2] = tested on: A549-CANX-COX4
Method in brief: as §1

[3] = tested on: A549-GM130-SQSTM1
Method in brief: as §1

[4] = tested on: A549-TP53BP1-CLTA
Method in brief: as §1

[5] = tested on: A549-TUBA1B-RELA
Method in brief: as §1

[6] = tested on: HepG2-ACTB-RAB5A
Method in brief: as §1

[7] = tested on: HepG2-CANX-COX4
Method in brief: as §1

[8] = tested on: HepG2-GM130-SQSTM1
Method in brief: as §1

[9] = tested on: HepG2-TP53BP1-CLTA
Method in brief: as §1

[10] = tested on: HepG2-TUBA1B-RELA
Method in brief: as §1

[11] = tested on: WPMY1-ACTB-RAB5A
Method in brief: as §1

[12] = tested on: WPMY1-CANX-COX4
Method in brief: as §1

[13] = tested on: WPMY1-GM130-SQSTM1
Method in brief: as §1

[14] = tested on: WPMY1-TP53BP1-CLTA
Method in brief: as §1

[15] = tested on: WPMY1-TUBA1B-RELA
Method in brief: as §1

Measured: phenotypically active

C[C@@H](CO)CCC[C@@H](C)[C@H]1CC[C@H]2[C@@H]3CC=C4C[C@@H](O)CC[C@]4(C)[C@H]3CC[C@]12C [27-Hydroxycholesterol]
inactive: [1] 0 | [2] 0 | [3] 0 | [4] 0 | [5] 0 | [6] 0 | [7] 0 | [8] 0 | [9] 0 | [10] 0 | [11] 0 | [12] 0 | [13] 0 | [14] 0 | [15] 0

Cc1[nH]c2ccccc2c1CCNC(=O)c1ccccc1F
inactive: [1] 0 | [2] 0 | [3] 0 | [4] 0 | [5] 0 | [6] 0 | [7] 0 | [8] 0 | [9] 0 | [10] 0 | [11] 0 | [12] 0 | [13] 0 | [14] 0 | [15] 0

COc1cc2c(NC3CCN(C)CC3)nc(N3CCCN(C)CC3)nc2cc1OCCCN(C)C
inactive: [1] 0 | [2] 0 | [3] 0 | [4] 0 | [5] 0 | [6] 0 | [7] 0 | [8] 0 | [9] 0 | [10] 0 | [11] 0 | [12] 0 | [13] 0 | [14] 0 | [15] 0

O=C(/C=C\c1ccc(O)c(O)c1)O[C@H]1C[C@](OC(=O)/C=C/c2ccc(O)c(O)c2)(C(=O)O)C[C@H](O)[C@H]1O [Cynarin]
inactive: [1] 0 | [2] 0 | [3] 0 | [4] 0 | [5] 0 | [6] 0 | [7] 0 | [8] 0 | [9] 0 | [10] 0 | [11] 0 | [12] 0 | [13] 0 | [14] 0 | [15] 0

O=[N+]([O-])c1c(Nc2cc(F)cc(Cl)c2)ccc2nonc12
inactive: [1] 0 | [2] 0 | [3] 0 | [4] 0 | [5] 0 | [6] 0 | [7] 0 | [8] 0 | [9] 0 | [10] 0 | [11] 0 | [12] 0 | [13] 0 | [14] 0 | [15] 0

NC(=O)N1c2ccccc2C=Cc2ccccc21 [carbamazepine]
inactive: [1] 0 | [2] 0 | [3] 0 | [4] 0 | [5] 0 | [6] 0 | [7] 0 | [8] 0 | [9] 0 | [10] 0 | [11] 0 | [12] 0 | [13] 0 | [14] 0 | [15] 0

COc1ccccc1OCC(O)CN1CCN(CC(=O)Nc2c(C)cccc2C)CC1 (stereo not given) [ranolazine]
inactive: [1] 0 | [2] 0 | [3] 0 | [4] 0 | [5] 0 | [6] 0 | [7] 0 | [8] 0 | [9] 0 | [10] 0 | [11] 0 | [12] 0 | [13] 0 | [14] 0 | [15] 0

CC(C)C1=CC2=CCC3[C@](C)(CCC[C@]3(C)C(=O)O)C2CC1 (stereo not given in full) [Abietic Acid]
inactive: [1] 0 | [2] 0 | [3] 0 | [4] 0 | [5] 0 | [6] 0 | [7] 0 | [8] 0 | [9] 0 | [10] 0 | [11] 0 | [12] 0 | [13] 0 | [14] 0 | [15] 0

O=c1oc2c(O)c(O)cc3c(=O)oc4c(O)c(O)cc1c4c23 [Ellagic acid]
inactive: [1] 0 | [2] 0 | [3] 0 | [4] 0 | [5] 0 | [6] 0 | [7] 0 | [8] 0 | [9] 0 | [10] 0 | [11] 0 | [12] 0 | [13] 0 | [14] 0 | [15] 0

COC(=O)c1c(-c2cc(OC)c(OC)c(OC)c2)c2ccnc(OCc3ncccn3)c2c(=O)n1Cc1ccnc(C)c1 [T 0156 hydrochloride]
inactive: [1] 0 | [2] 0 | [3] 0 | [4] 0 | [5] 0 | [6] 0 | [7] 0 | [8] 0 | [9] 0 | [10] 0 | [11] 0 | [12] 0 | [13] 0 | [14] 0 | [15] 0

CCOC(=O)[C@H](CCc1ccccc1)N[C@@H](C)C(=O)N1[C@H](C(=O)O)C[C@@H]2CCC[C@@H]21 [ramipril]
inactive: [1] 0 | [2] 0 | [3] 0 | [4] 0 | [5] 0 | [6] 0 | [7] 0 | [8] 0 | [9] 0 | [10] 0 | [11] 0 | [12] 0 | [13] 0 | [14] 0 | [15] 0

C[n+]1cccc(C(=O)O)c1 [Trigonelline hydrochloride]
inactive: [1] 0 | [2] 0 | [3] 0 | [4] 0 | [5] 0 | [6] 0 | [7] 0 | [8] 0 | [9] 0 | [10] 0 | [11] 0 | [12] 0 | [13] 0 | [14] 0 | [15] 0

CC[N+](CC)(CC)CCOc1cccc(OCC[N+](CC)(CC)CC)c1OCC[N+](CC)(CC)CC [gallamine-triethiodide]
inactive: [1] 0 | [2] 0 | [3] 0 | [4] 0 | [5] 0 | [6] 0 | [7] 0 | [8] 0 | [9] 0 | [10] 0 | [11] 0 | [12] 0 | [13] 0 | [14] 0 | [15] 0

COc1ccc2c(c1OC)C(=O)O[C@@H]2[C@H]1c2c(cc3c(c2OC)OCO3)CCN1C [Noscapine hydrochloride]
inactive: [1] 0 | [2] 0 | [3] 0 | [4] 0 | [5] 0 | [6] 0 | [7] 0 | [8] 0 | [9] 0 | [10] 0 | [11] 0 | [12] 0 | [13] 0 | [14] 0 | [15] 0

CCc1nn(CCCN2CCN(c3cccc(Cl)c3)CC2)c(=O)n1CCOc1ccccc1 [nefazodone]
inactive: [1] 0 | [2] 0 | [3] 0 | [4] 0 | [5] 0 | [6] 0 | [7] 0 | [8] 0 | [9] 0 | [10] 0 | [11] 0 | [12] 0 | [13] 0 | [14] 0 | [15] 0

C=C[C@H]1[C@H](O[C@@H]2O[C@H](CO)[C@@H](O)[C@H](O)[C@H]2O)OC=C2C(=O)NCC[C@H]21 [Bakankosine]
inactive: [1] 0 | [2] 0 | [3] 0 | [4] 0 | [5] 0 | [6] 0 | [7] 0 | [8] 0 | [9] 0 | [10] 0 | [11] 0 | [12] 0 | [13] 0 | [14] 0 | [15] 0

COc1ccc(C2=N[C@H](c3ccc(Cl)cc3)[C@H](c3ccc(Cl)cc3)N2C(=O)N2CCNC(=O)C2)c(OC(C)C)c1 [Nutlin-3]
inactive: [1] 0 | [2] 0 | [3] 0 | [4] 0 | [5] 0 | [6] 0 | [7] 0 | [8] 0 | [9] 0 | [10] 0 | [11] 0 | [12] 0 | [13] 0 | [14] 0 | [15] 0

CN(C)c1nc(N(C)C)nc(N(C)C)n1 [altretamine]
inactive: [1] 0 | [2] 0 | [3] 0 | [4] 0 | [5] 0 | [6] 0 | [7] 0 | [8] 0 | [9] 0 | [10] 0 | [11] 0 | [12] 0 | [13] 0 | [14] 0 | [15] 0

O=C1NCCCC1C(=O)NCCc1c[nH]c2ccc(O)cc12 (stereo not given)
inactive: [1] 0 | [2] 0 | [3] 0 | [4] 0 | [5] 0 | [6] 0 | [7] 0 | [8] 0 | [9] 0 | [10] 0 | [11] 0 | [12] 0 | [13] 0 | [14] 0 | [15] 0

CC(C)(C)NC[C@H](O)COc1nsnc1N1CCOCC1 [timolol]
inactive: [1] 0 | [2] 0 | [3] 0 | [4] 0 | [5] 0 | [6] 0 | [7] 0 | [8] 0 | [9] 0 | [10] 0 | [11] 0 | [12] 0 | [13] 0 | [14] 0 | [15] 0

CCCC(=O)Nc1ncnc2c1ncn2[C@@H]1O[C@@H]2COP(=O)(O)O[C@H]2[C@H]1OC(=O)CCC [Dibutyryl-cAMP, sodium salt]
inactive: [1] 0 | [2] 0 | [3] 0 | [4] 0 | [5] 0 | [6] 0 | [7] 0 | [8] 0 | [9] 0 | [10] 0 | [11] 0 | [12] 0 | [13] 0 | [14] 0 | [15] 0
